Measurements taken from PubChem BioAssay (NCI).
The panel holds about 79,000 compounds, 15% with a hit somewhere; the sample as a whole holds those more often. Rule as the data show it: active = growth inhibition above about 70%; inactive = the rest.

What was measured:
[1] = NCI Yeast Anticancer Drug Screen. Data for the rad50 strain (AID 155);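 also: 0% = growth of vehicle-only cultures of the same strain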; conditions: S. cerevisiae rad50 strain growth inhibition; at 50.0 µM; stronger effect = higher value
Method in brief: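 Vehicle-treated cultures provide the reference for the growth inhibition reported for compound-exposed, repair-deficient yeast.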

[2] = NCI Yeast Anticancer Drug Screen. Data for the mec2-1 strain (AID 157); conditions: S. cerevisiae mec2-1 strain, at 50.0 µM, stronger effect = higher value
Method in brief: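 Readout is yeast growth inhibition, normalised to vehicle-treated controls, in the mec2-1 strain exposed to compound.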

[3] = NCI Yeast Anticancer Drug Screen. Data for the sgs1 mgt1 strain (AID 161);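 also: 0% = growth of cultures given vehicle only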; conditions: S. cerevisiae sgs1 mgt1 strain, at 50.0 µM, stronger effect = higher value
Method in brief: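 This yeast growth screen uses a strain with defined DNA-repair lesions; compound-treated growth is compared with vehicle-treated growth.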

[4] = NCI Yeast Anticancer Drug Screen. Data for the cln2 rad14 strain (AID 165);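 also: 0% = growth equal to vehicle treated cultures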; conditions: S. cerevisiae cln2 rad14 strain, at 50.0 µM, stronger effect = higher value
Method in brief: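 Relative to vehicle controls, growth inhibition of compound-treated cln2 rad14 yeast was recorded.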

[5] = NCI Yeast Anticancer Drug Screen. Data for the bub3 strain (AID 167); conditions: S. cerevisiae bub3 mutant strain, at 50.0 µM, stronger effect = higher value
Method in brief: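 Mutant yeast screening strain plus compound; vehicle-treated cultures serve as the 0% inhibition reference.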

[6] = NCI Yeast Anticancer Drug Screen. Data for the mlh1 rad18 strain (AID 175); conditions: S. cerevisiae mlh1 rad18 strain growth inhibition; at 50.0 µM; stronger effect = higher value
Method in brief: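 Test agents were incubated with a yeast strain of defined genotype (DNA damage repair defect). Inhibition of growth was derived by comparison with vehicle-exposed cultures.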

Measured: growth inhibition

O=C(O)C1CCCN1Cc1cc2ccccc2c2ccccc12 (configuration not stated)
inactive: [1] 11.2% | [2] -11.1% | [3] -25.9% | [4] 8.6% | [5] -3.3% | [6] 26.5%

CC1(C)C2CC=C(/C=N\Nc3ccc([N+](=O)[O-])cc3[N+](=O)[O-])C1C2 (configuration not stated)
inactive: [1] -1.5% | [2] 1.95% | [3] -2.3% | [4] -3.35% | [5] -11.6% | [6] -12.1%

C=COS(=O)O
inactive: [1] -0.65% | [2] -3.45% | [3] -4.85% | [4] -6.7% | [5] 12.3% | [6] -0.15%

CCOC(=O)c1cc(C)nc2c1c(=O)n(-c1ccccc1)c(=O)n2CCCCN1CCN(c2ccccc2)CC1
inactive: [1] -1.7% | [2] -13.2% | [3] 4.8% | [4] 3.25% | [5] -21.8% | [6] -29.1%

COc1ccc(C#CCC(OC2OC(CO)C(O)C(O)C2O)C(O)c2ccc(OC)c(OC)c2)cc1OC (configuration not stated)
inactive: [1] -0.15% | [2] -7.55% | [3] -6.95% | [4] 12% | [5] -17.2% | [6] -15.9%

CCCCCCCCCCCCCCCCSc1ccc(Br)cc1
inactive: [1] 45% | [2] 7% | [3] 23.9% | [4] 1.8% | [5] 2.2% | [6] 21%

Cc1cc(C)c(NC(=O)CC#N)cc1C
inactive: [1] -5% | [2] -12.6% | [3] -17.4% | [4] -51.4% | [5] -1.35% | [6] -6.6%

CCOc1ccc(N=C2NC(=O)C(CC(=O)Nc3ccc(Cl)cc3Cl)S2)cc1 (configuration not stated)
inactive: [1] 15% | [2] 15.3% | [3] -7.4% | [4] -51.9% | [5] -6% | [6] 27.2%

C/C(CC(=O)Nc1ccccc1C)=N/NS(=O)(=O)c1ccc(C)cc1
inactive: [1] -2.2% | [2] -5.2% | [3] 10.2% | [4] 19.3% | [5] -18.4% | [6] -6.9%

O=C1CCCc2ccc([N+](=O)[O-])cc21
inactive: [1] -3.35% | [2] -54.7% | [3] -17.2% | [4] 18.6% | [5] -11.8% | [6] 23.1%

C/C(=N\N=C(/C)c1ccc(-c2ccccc2)cc1)c1ccc(-c2ccccc2)cc1
inactive: [1] 1.2% | [2] -27.8% | [3] 19.1% | [4] 2.2% | [5] 20.8% | [6] 13.3%

O=P(Nc1ccc(Cl)cc1)(Nc1ccc(Cl)cc1)N1CCCCC1
inactive: [1] 23% | [2] -45.1% | [3] 5.8% | [4] -21% | [5] 19.9% | [6] 9.2%

CNc1cccc2c1C(=O)c1ccccc1C2=O
inactive: [1] 0.55% | [2] -9.95% | [3] 19.4% | [4] 1.35% | [5] 3.85% | [6] 17.9%

Cc1cccc(N=Nc2c(C)nc(N)nc2C)c1C
inactive: [1] 4.35% | [2] 6.55% | [3] 2.1% | [4] -37.6% | [5] -13.6% | [6] 6.75%

COC(=O)C(Cc1ccccc1)NP(=O)(O)OCC1OC(n2cc(I)c(=O)[nH]c2=O)CC1O (configuration not stated)
inactive: [1] -11.8% | [2] -2.65% | [3] -15.2% | [4] -10.5% | [5] -10.1% | [6] 0.85%

COc1ccc(-c2cc(=O)c3cc(C)c(C)c(C#N)c3o2)cc1
inactive: [1] -25.9% | [2] -29.6% | [3] -35.8% | [4] -17.5% | [5] -29.9% | [6] -37.5%

Cc1cc2c(C)n(Cc3ccc(Cl)cc3Cl)nc2c(C#N)c1C
inactive: [1] -11.2% | [2] -7.05% | [3] -9.6% | [4] 20.2% | [5] -2.45% | [6] -3.9%

CSCCCS/C1=C/CCCCCCCCCC1
inactive: [1] -1.85% | [2] 11% | [3] -21.9% | [4] 14.8% | [5] -9.35% | [6] -38.6%

CC(=O)C(C)CO (configuration not stated)
inactive: [1] 14.2% | [2] -21.1% | [3] 5.5% | [4] 8.55% | [5] 9.2% | [6] 13.7%

O=C(O)CC(CSCP(=O)(O)O)C(=O)O (configuration not stated)
inactive: [1] 6.95% | [2] 1.55% | [3] 3.05% | [4] -7.85% | [5] 1.45% | [6] 15.7%

CC(N)C(=O)NC(C)P(=O)(O)O (configuration not stated)
inactive: [1] 2.7% | [2] 1.4% | [3] -7.15% | [4] -73% | [5] 9.05% | [6] 8.2%

O=C(C1CC=CCC1C(=O)N1CCCCC1)N1CCCCC1 (configuration not stated)
inactive: [1] 11.1% | [2] -8.65% | [3] -6.2% | [4] -3.7% | [5] 9.1% | [6] -16.9%

Cc1ccccc1NC(=O)C(=O)Cc1nc2ccccc2s1
inactive: [1] 14.8% | [2] -8.7% | [3] -1.5% | [4] 11.8% | [5] 9.15% | [6] 20.4%

COc1cc(COC(=O)Nc2ccccc2F)cc(OC)c1OC
inactive: [1] -4.9% | [2] -19.1% | [3] 7.25% | [4] 5.85% | [5] 19.6% | [6] -10%

CCCCCCCCCCC(C(=O)O)C1(C(=O)O)CCC(=O)O1 (configuration not stated)
inactive: [1] -15.7% | [2] -32.4% | [3] -5.8% | [4] 11.4% | [5] -9.4% | [6] -5.25%

COc1ccc(C2OC3=C(Nc4ccc([N+](=O)[O-])cc4N3)C2=O)cc1OC (configuration not stated)
inactive: [1] -9.75% | [2] -24.2% | [3] -16.1% | [4] -3.7% | [5] -32.5% | [6] -0.7%

COc1ccc(NC(=O)/C(Cc2cc(=O)oc3cc(O)ccc23)=N\NC(C)(C)C)c(OC)c1
inactive: [1] -4.4% | [2] 2.8% | [3] 9.3% | [4] 4% | [5] -1.8% | [6] 7.3%

O=C(O)CCC1(C(=O)O)NCCc2c1[nH]c1ccccc21 (configuration not stated)
inactive: [1] 8.1% | [2] 11.8% | [3] 5.1% | [4] 8.55% | [5] 7.9% | [6] 12.6%

O=S1OC(c2ccccc2)C(c2ccccc2)O1 (configuration not stated)
inactive: [1] -2.1% | [2] -10.5% | [3] -4.55% | [4] 11.8% | [5] -1.45% | [6] -7.7%

COc1cc2c(cc1O)C(C)C(c1ccccc1)O2 (configuration not stated)
inactive: [1] 3.95% | [2] 4.8% | [3] 9.45% | [4] -21.1% | [5] 7.15% | [6] 13.2%

COC(=O)C=Cc1ccc2nncnc2c1 (mixture of isomers)
inactive: [1] 24.1% | [2] 21.7% | [3] 8.15% | [4] 17.1% | [5] 36.4% | [6] -7.7%

CC(C)(C)[Si](C)(C)OC1C(=O)C[C@H]2CCCC[C@@H]12 (some centres not stated)
inactive: [1] -6.75% | [2] 0.85% | [3] -1.75% | [4] 17.1% | [5] 10.2% | [6] 22.3%

CCCCC(N)=O
inactive: [1] -21.9% | [2] -9.05% | [3] 9.8% | [4] 5.7% | [5] -5.2% | [6] 4.3%

C/C(=N/NC(=O)c1ccccc1O)c1ccc(/C(C)=N\NC(=O)c2ccccc2O)c2nc3cc(C)c(C)cc3nc12
inactive: [1] -41.2% | [2] -14.3% | [3] -31.4% | [4] 4.65% | [5] 6.7% | [6] -27.8%

CN1CNC(=S)NC1
inactive: [1] 10.2% | [2] -7.85% | [3] 11% | [4] 17.6% | [5] 20.9% | [6] 15.2%

O=C1NC(N2CCOCC2)=N/C1=C\c1ccccc1
inactive: [1] 8% | [2] 11.2% | [3] -9.8% | [4] -3.65% | [5] -1.2% | [6] -15.3%

COc1c([N+](=O)[O-])ccc(C(OC(C)=O)OC(C)=O)c1OC(C)=O
inactive: [1] 33.9% | [2] 23.1% | [3] 55.8% | [4] 2.35% | [5] 31.9% | [6] 29.4%

CCC/C(CC)=N\Nc1ccc([N+](=O)[O-])cc1[N+](=O)[O-]
inactive: [1] -6.9% | [2] 9.4% | [3] -2.35% | [4] 30.9% | [5] 12.9% | [6] -4.1%

N=C(N)c1ccc(N=Nc2ccc(N)cc2N)cc1
inactive: [1] 7.4% | [2] -3.75% | [3] -7.45% | [4] 12.8% | [5] -5.25% | [6] -0.4%

CSc1ccc2c(=O)c(C(=O)O)c[nH]c2c1
inactive: [1] -0.05% | [2] 15.7% | [3] 5.25% | [4] 1.75% | [5] 10.3% | [6] 5.85%

CCOC(=O)C1SC(=Nc2ccc(Cl)c(Cl)c2)N=C1C (configuration not stated)
inactive: [1] -29.9% | [2] -2.8% | [3] -6.4% | [4] 5.9% | [5] -11.7% | [6] -10.1%

O=C(c1ccc(CSc2ccc(Cl)cc2)o1)N1CCOCC1
inactive: [1] 23.9% | [2] 12% | [3] 45.5% | [4] 24.2% | [5] 32.6% | [6] 26.6%
